# Bioassay records: PubChem, Johns Hopkins Ion Channel Center
# CHT allo act: allosteric activators of human choline transporter CHT. Q9GZV3. CHT-expressing cells, membrane potential dye, choline EC20; stronger effect = higher value; LV-AA mutant CHT in HEK293 cells. B-score at 10 µM. actives 0.49% (n = 310,000);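 active means initial fluorescence not abnormally high and integrated response B-score, plate-corrected, over 3 SD above library mean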
# Target sequence (Q9GZV3 whole entry, looked up): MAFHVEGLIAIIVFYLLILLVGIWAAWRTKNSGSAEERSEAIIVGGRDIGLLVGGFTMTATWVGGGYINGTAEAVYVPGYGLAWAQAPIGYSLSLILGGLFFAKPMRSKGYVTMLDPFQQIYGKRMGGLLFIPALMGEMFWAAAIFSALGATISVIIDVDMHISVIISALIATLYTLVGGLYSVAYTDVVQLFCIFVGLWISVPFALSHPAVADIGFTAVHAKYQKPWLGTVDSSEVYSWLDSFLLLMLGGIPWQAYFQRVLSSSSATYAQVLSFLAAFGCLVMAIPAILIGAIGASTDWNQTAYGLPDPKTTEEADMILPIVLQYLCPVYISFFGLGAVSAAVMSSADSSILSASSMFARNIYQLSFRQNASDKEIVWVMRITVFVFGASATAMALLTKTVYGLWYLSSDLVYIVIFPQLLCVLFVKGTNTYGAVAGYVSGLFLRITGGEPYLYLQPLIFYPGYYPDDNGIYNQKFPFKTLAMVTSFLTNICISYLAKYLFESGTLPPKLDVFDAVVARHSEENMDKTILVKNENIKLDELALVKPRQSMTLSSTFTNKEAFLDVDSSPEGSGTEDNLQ
# TMEM16A act: mouse TMEM16A channel activation, primary screen; B-score at 10 µM; Q8BHY3; AID 623877; HEK293 TMEM16A/YFP-H148Q/I152L, iodide quench fluorescence; stronger effect = lower value; actives 0.3% (n = 340,000);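 active means fluorescence-ratio B-score plate-corrected deviation score at least 3 library SD below zero, with starting fluorescence score within 5 deviations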;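 further: channel opened by trigger with iodide after compound preincubation; score built on the fluorescence ratio of max minus min over baseline; more negative score means more quench and so TMEM16A activation or potentiation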
# ANO1 block: mouse TMEM16A channel inhibition, primary screen. Q8BHY3. HEK293 TMEM16A/YFP iodide influx fluorescence, ionomycin. normalized B-score (activity score, 25-100; higher = stronger inhibition) at 10 µM. actives 1.2% (n = 310,000);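 active means ratio plate-corrected score three or more library SD toward inhibition, starting fluorescence score within five deviations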;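 further: score derived from kinetic fluorescence span divided by baseline fluorescence per well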
# CHT block: inhibitors of human choline transporter CHT. B-score at 10 µM. actives 0.86% (n = 310,000). Q9GZV3. CHT-expressing cells, membrane potential dye, choline response; stronger effect = lower value;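 active means B-score over 3 SD under the library average, and starting fluorescence ratio not unusually high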;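 further: choline stimulus applied at its EC90 after an EC20 pre-addition; B-score computed on integrated fluorescence ratio after choline addition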
# * marks the source's active call; other numbers are inactive results; i = inactive; . = no result given. The list is not random: actives were taken first. Their share in the collection is about 2.3%.
SMILES,CHT allo act,TMEM16A act,ANO1 block,CHT block
CCN1CCN(c2nc(-c3ccncc3)nc3ccccc23)CC1,i,.,i,-6.94*
COc1ccc(Nc2sc(C(=O)c3ccc(Cl)cc3)c(N)c2C(=O)Nc2ccccc2OC)cc1,i,i,i,i
CC(C)CN=CC1=C(O)c2ccccc2C1=O,i,i,i,i
COc1ccc(NC(=O)Cn2nnc(-c3ccccc3F)n2)cc1,i,i,i,i
CCCCn1c(NC(=O)c2ccc(Br)o2)c(S(=O)(=O)c2ccccc2)c2nc3ccccc3nc21,i,i,100*,i
Cc1ccc(C2=NC(=O)/C(=C/c3cc(O)c(O)c(Br)c3)S2)cc1,.,-6*,.,.
CCOc1ccc(-c2cc(C(=O)NCCCN3CCOCC3)c3ccccc3n2)cc1,i,i,i,i
O=[N+]([O-])c1cc(C(F)(F)F)ccc1NCCCCNS(=O)(=O)c1ccc(Cl)cc1,i,i,i,i
Cc1ccc(NC(=S)NC(=O)C2CCCCC2)c(Br)c1,.,i,.,.
COc1ccc(NC(=O)c2ccc(NC(=O)CN3CCC(C(N)=O)CC3)cc2)cc1,.,i,.,.
O=C(c1ccccc1)N1N=C(C(F)(F)F)CC1(O)c1ccc(F)cc1 (configuration not stated),i,i,100*,i
COc1ccc2c(c1)c(CC(=O)NCc1cc([N+](=O)[O-])ccc1O)c(C)n2C(=O)c1ccc(Cl)cc1,i,i,100*,i
CCCCNC(=O)c1cccc(S(=O)(=O)N2CC3(C)CC2CC(C)(C)C3)c1 (configuration not stated),.,i,.,.
CCOC(=O)c1c(-c2ccccc2)csc1NC(=O)CSc1nc(C)cc(C)n1,i,i,i,i
CCCC(=O)O[C@]1(C(=O)COC(C)=O)CC[C@H]2[C@@H]3C[C@H](F)C4=CC(=O)C=C[C@]4(C)[C@@]3(F)[C@@H](O)C[C@@]21C,i,i,i,-5.04*
CC(C)N(C)S(=O)(=O)c1ccc(NC(=O)C2=COCCO2)cc1,.,i,.,.
COc1ccc(CNC(=O)COC(=O)c2c(NC(C)=O)sc(C)c2C)cc1,.,i,.,.
CCOC(=O)N1CCN(C(=O)c2ccc3c(c2)N(Cc2ccc(F)cc2)CCS3)CC1,i,i,i,-5.16*
c1cc2nncn2nc1N1CCCC1,i,i,i,i
O=C(COc1ccc2c3c(c(=O)oc2c1)CCCC3)NCCCN1CCOCC1,i,i,i,i
CCOc1ccc(Nc2ccc([N+](=O)[O-])c3nonc23)cc1,i,i,100*,i
O=C(Nc1nc2ccccc2[nH]1)C1CC1,i,-5.79*,i,i
CC(Sc1nnc2c(n1)[nH]c1ccccc12)C(=O)NC1CCCCC1 (configuration not stated),i,i,i,i
O=c1cc(-c2ccccc2Cl)oc2c([N+](=O)[O-])c(O)cc(O)c12,i,i,i,-12.8*
Cc1ccc(NC(=O)CSc2nn(-c3ccccc3)c(=S)s2)cc1S(=O)(=O)N(C)C,i,i,25*,i
SMILES,CHT allo act,TMEM16A act,ANO1 block,CHT block
CCOC(=O)c1c(NC(=O)/C=C/C(=O)O)sc(C)c1-c1ccc(C(C)(C)C)cc1,i,i,25*,i
Cc1ccc(NC(=O)c2cccs2)cc1S(=O)(=O)Nc1cccc(Cl)c1,i,i,100*,i
CC(NCc1ccc(S(N)(=O)=O)cc1)C(=O)Nc1ccc([N+](=O)[O-])cc1Cl (configuration not stated),i,-24.1*,i,i
COc1cc(/C=N/NC(=O)Nc2ccccc2)ccc1OC(C)=O,i,i,i,i
CCOc1ccccc1NC(=O)CSc1nnc(CCC(=O)Nc2ccccc2F)n1C,i,i,i,i
CN=C(Nc1ccc2c(c1)OCO2)SC1CC(=O)N(c2ccccc2)C1=O (configuration not stated),i,i,25*,i
CC(C)(C)OC(=O)NCCCCCc1nnc(SCc2c(F)cccc2Cl)o1,i,i,100*,i
COc1ccc(Nc2nc(-c3sc(NC(C)=O)nc3C)cs2)cc1,i,.,i,-5.09*
CN1C(=O)/C(=C/c2cc(N=Nc3ccccc3)ccc2O)SC1=S,i,i,100*,i
C/C(=N/NS(=O)(=O)c1ccc(Cl)cc1)c1cccc(O)c1,i,i,i,i
COc1ccc(Cl)cc1NC(=O)c1nnn(CC(=O)Nc2ccc(C)c(C)c2)c1N,i,i,i,i
O=C(CN1Cc2ccccc2C1=O)Nc1ccc2c(c1)OCCO2,i,i,i,i
COc1cccc(N2CCN(CC(=O)NC3=Nc4ccccc4N=C(C)C3c3ccccc3)CC2)c1 (configuration not stated),i,i,i,i
C/C(=N\NC(=O)CCc1ccccc1)C1C(=O)c2ccccc2C1=O,i,i,i,i
COc1ccccc1NS(=O)(=O)c1cc(C(=O)NCc2cccnc2)ccc1C,i,i,i,i
O=C(CSCc1c(Cl)cccc1Cl)NN=C1CCCC1,i,-28.9*,i,i
CC1CCc2c(sc3nc(C4CC4)nc(N4CCN(C(=O)c5ccco5)CC4)c23)C1 (configuration not stated),i,i,100*,i
COc1ccc(Cl)cc1NS(=O)(=O)c1cccc(C(=O)NC2CCN(Cc3ccccc3)CC2)c1,.,i,.,.
CCCCn1c(N)c(N(CC(C)C)C(=O)c2ccc(C)c(S(=O)(=O)N3CCCCC3)c2)c(=O)[nH]c1=O,i,i,i,i
Cc1nnc(N2CCC(C(=O)NC3CCC(C)CC3)CC2)c2nn(-c3ccc(Cl)cc3)c(C)c12 (configuration not stated),i,i,100*,i
O=C(NCCOc1nc(N2CCOCC2)nc(N2CCOCC2)n1)Nc1ccc(Cl)cc1,i,-14.6*,i,i
COc1cc(NC(=O)[C@H]2CCCN2S(=O)(=O)c2cccc3cccnc23)cc(OC)c1OC,i,i,i,i
Brc1ccccc1OCCCCn1cnc2ccccc21,i,i,100*,i
c1ccc(-c2csc3nnc(SCc4ccc5c(c4)OCCO5)n23)cc1,i,i,25*,i
CCOc1cc(/C=C(\C#N)C(=O)Nc2cccc(C(=O)O)c2)cc(Br)c1OC(=O)c1ccc(OC)cc1,i,i,100*,i
O=C(O)c1cccc(Oc2ccc(C(=O)O)c([N+](=O)[O-])c2)c1,.,i,.,.
COc1ccc(OCC(O)Cn2c(Br)nc3c2c(=O)[nH]c(=O)n3C)cc1 (configuration not stated),i,-28.1*,i,i
Brc1ccc(-c2cnc3n2CCCC3)cc1,i,i,i,i
Cc1cc(C(=O)OCC(=O)Nc2cccc(S(=O)(=O)N3CCOCC3)c2)c(C)o1,i,-6.25*,i,i
CCOC(=O)c1c(/N=C/c2cc(OC)cc([N+](=O)[O-])c2O)sc(C)c1C,i,i,i,i
